NPC1 prom act: qHTS Assay for NPC1 Promoter Activators | Huh7 NPC1 promoter luciferase reporter, 24 h | Potency, µM (series often up to 9.22 µM), for the others: top-dose activation, hits mostly activators | 320,000 compounds, 2.4% hits | AID 485313, 2010; also: % of control where 0% means no effect; nearly all actives have a fitted effect of over 60% in size
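Luminescence read-out of NPC1 promoter-driven luciferase in stably transfected Huh7 cells; compounds delivered in DMSO and left 24 h at 37C, 5% CO2, qHTS titration format.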
SMN2 splice up: qHTS Assay for Enhancers of SMN2 Splice Variant Expression; HEK293 SMN2-luciferase splicing reporter, luminescence, 30-36 h; Potency, µM (doses to about 46.1 µM), for inactives: top-dose activity change, positive = activation, usual class: activators; 210,000 compounds, 2.8% hits; AID 1458, 2008; also: % of control where 0% means no effect; nearly all actives have a fitted effect of over 55% in size
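HEK293 cells carry an SMN2 minigene-luciferase reporter in which exon 7 inclusion puts luciferase in frame. Cells were seeded at 2000 cells/well, attached for 10-12 hours, then exposed to compounds for 30-36 hours at 37C before ONE-Glo luminescence.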
Luc counter: Counterscreen for Luciferase (Kinase-Glo TM) Inhibition | Luciferin 4-monooxygenase (Photuris pensylvanica), Q27757 | Kinase-Glo luciferase, ATP luminescence, 8 min | Potency, µM (titrated, usually from 38.3 µM), for the others: at the top dose activity change, negative = inhibition, actives largely listed as inhibitors | 200,000 compounds, 0.28% hits; also: % is scaled to controls: 0 for no effect and ±100 for the full control effect; nearly all actives have a fitted effect of over 60% in size
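Inhibition of Kinase-Glo luciferase light generation was assessed at 10 uM ATP in pH 7.2 imidazole buffer, with luminescence measured after eight minutes at ambient temperature.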
FLuc counter: qHTS profiling assay for firefly luciferase inhibitor/activator using purifed enzyme and Km concentrations of substrates (counterscreen for miR-21 project); purified FLuc, Km substrates, luminescence inhibition; 360,000 compounds, 6.9% hits; Potency, µM (top dose mostly 57.5 µM), for the others: at the top dose activity change, negative = inhibition, usual class: inhibitors; AID 588342, 2011;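 also: plate controls were vehicle for no effect and reference inhibitor for full effect; nearly all actives have a fitted effect of over 55% in size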
Target sequence (P08659 whole entry, looked up): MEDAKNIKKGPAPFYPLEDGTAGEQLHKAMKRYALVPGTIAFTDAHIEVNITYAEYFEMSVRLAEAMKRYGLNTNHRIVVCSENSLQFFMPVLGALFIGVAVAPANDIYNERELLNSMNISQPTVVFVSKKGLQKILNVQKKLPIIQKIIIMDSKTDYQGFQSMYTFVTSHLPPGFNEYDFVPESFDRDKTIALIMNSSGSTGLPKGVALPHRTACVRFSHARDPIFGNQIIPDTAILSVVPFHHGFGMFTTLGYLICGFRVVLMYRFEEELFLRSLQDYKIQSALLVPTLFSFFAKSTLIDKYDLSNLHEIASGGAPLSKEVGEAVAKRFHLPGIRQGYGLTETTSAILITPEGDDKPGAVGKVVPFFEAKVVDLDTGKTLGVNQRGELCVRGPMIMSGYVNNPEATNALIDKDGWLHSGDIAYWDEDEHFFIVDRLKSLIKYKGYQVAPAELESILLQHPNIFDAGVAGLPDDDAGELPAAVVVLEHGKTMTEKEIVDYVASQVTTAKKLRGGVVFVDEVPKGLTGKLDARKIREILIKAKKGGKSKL
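Purified P. pyralis luciferase (10nM final) with 10uM D-luciferin and 10uM ATP (Km levels) in 50mM Tris acetate pH 7.5, 10mM Mg acetate, 0.01% Tween-20, 0.05% BSA; qHTS 6-point titration, ~60 µM downward; luminescence read.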
Rab9 promoter act: qHTS Assay for Rab9 Promoter Activators | Huh7 Rab9 promoter-luciferase reporter, luminescence, 24 h | Potency, µM (series often up to 9.22 µM), for inactives: at the highest dose activation, negative = inhibition, most hits filed as activators | 320,000 compounds, 2.8% hits | AID 485297, 2010; also: % of control where 0% means no effect; nearly all actives have a fitted effect of over 60% in size
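Huh7 reporter line, Rab9 promoter upstream of luciferase. Compound exposure 24 h at 37 °C in reduced-serum medium with 10% FBS. Read-out: luminescence.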
ELG1 genotox: qHTS screen for small molecules that induce genotoxicity in human embryonic kidney (HEK293T) cells expressing luciferase-tagged ELG1; HEK293T ELG1-luciferase reporter, luminescence, 16 h; Potency, µM (top dose mostly 46 µM), inactives show at the top dose activity change, positive = activation, hits mostly activators; 330,000 compounds, 1.3% hits; also: % of control where 0% means no effect; nearly all actives have a fitted effect of over 60% in size
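Reporter readout depends on ELG1 protein level, which increases with genetic stress. After 16 hr compound exposure at 37 °C, luciferase activity was quantified using ONE-Glo.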
* hit, by the source's call; ? = inconclusive; . = no result shown; [ ] = remark or other dose. Sampled rows, rich in hits. Any-hit rate of the full collection: about 7.4%. Calls follow the shape of the dose curve; as a rule, active = well fitted curve in the direction sought with a large enough effect; inconclusive = small, poorly fitted or top-dose-only effect, or another doubt; inactive = no such curve, though single readings can be large; an effect the other way counts as inactive or inconclusive. Potency is read from the fitted curve at half-maximal effect.

SMILES	NPC1 prom act	SMN2 splice up	Luc counter	FLuc counter	Rab9 promoter act	ELG1 genotox
Cc1occc1C(=O)N/N=C/c1ccc(N(C)C)cc1	0.32µM*	.	.	1.2µM*	0.11µM*	?
Cc1c(Cl)cccc1NC(=O)CSc1nc(=O)n(Cc2ccco2)c2c1CCC2	.	.	.	-16%	.	.
Cn1ccc(C(=O)NC(=S)Nc2ccc([N+](=O)[O-])cc2O)n1	2.2µM*	.	.	12µM*	2.8µM*	12µM*
O=C(O)c1cccc(NC(=O)C2C3C=CC(C3)C2C(=O)OCC(F)(F)C(F)F)c1 (stereo unspecified)	-2%	-7%	1%	17µM*	5%	6%
O=C(Nc1ccccc1C(F)(F)F)N1CCOc2ccc(Cl)cc21	.	.	.	-11%	.	.
Cn1c(C(=O)NCc2ccccc2Cl)cc2sc(Cl)cc21	.	28µM*	.	?	.	.
COc1cc(/C=N/N(C)C)cc(Br)c1O	-4%	.	.	-1%	-7%	-2%
CCOc1ccc2nc(N3CCOCC3)nc(C)c2c1	4µM*	2.8µM*	-2%	11µM*	?	9.2µM*
CCCc1cc2c(=O)c(-c3ccc4c(c3)OCCO4)coc2cc1OC(=O)c1ccco1	1.3µM*	?	-5%	5.4µM*	1.6µM*	18%
Cc1ccc(S(=O)(=O)Nc2cccc(-c3ccc(N4CCCCCC4)nn3)c2)cc1	?	.	.	5.4µM*	?	?
COc1ccc2c(c1-c1c3c(cc(Br)c1OC)CCCC3)CCCC2	.	8%	0%	.	.	.
COC(=O)[C@@H](NC(=O)N1CCc2nc(-c3ccccc3)c3c(c2C1)CO[C@@H](C)C3)C(C)C	.	4%[9.22 µM]	-13%[7.66 µM]	.	.	.
COc1ccc(-c2cc(C(=O)NCc3ccco3)c3ccccc3n2)cc1	0%	.	.	6.7µM*	11%	0%
CCC(C)c1ccc(NC(=O)C2CC2)cc1 (stereo unspecified)	16%	2%	3%	15µM*	29%	?
COC(=O)Cc1c(C)c2ccc(OCc3nn[nH]n3)c(C)c2oc1=O	-4%	4%	1%	?	-1%	3%
N#CC(CC(=O)O)=C(c1ccccc1)c1ccccc1	.	2%[9.22 µM]	0%[7.66 µM]	.	.	.
CC1CCc2nc(/C(C#N)=C/c3cccnc3)sc2C1 (stereo unspecified)	?	2µM*	-3%	2.1µM*	1.3µM*	2.3µM*
C/C(=N/NC(=O)c1ccc(C)s1)c1cccnc1	26%	.	.	19µM*	?	?
CCCCCc1ccc(-c2ccc(C(=O)Oc3ccc(C(=O)OC)cc3)cc2)nc1	.	-46%	.	12µM*	.	.
O=C(c1ccc(Br)cc1)N(Cc1ccco1)c1ccccn1	.	.	.	-14%	.	.
O=C(N/N=C\c1ccccc1OCc1ccccc1)c1ccco1	-1%	9%	-3%	21µM*	0%	-1%
CSc1ccc(/C=N/Nc2nc(C)cc(=O)[nH]2)cc1	16%	23%	-18%	?	26%	10%
O=[N+]([O-])c1ccc(O)c(-c2nn[nH]n2)c1	13%	-3%	-1%	27µM*	27%	?
CC(=O)c1ccc(NC(=O)C(NC(=O)c2ccccc2)=C(C)C)cc1	1%	-2%	0%	-1%	-3%	0%
Cc1ccc(/C=C2/SC(=S)N(CCCC(=O)Nc3cc([N+](=O)[O-])ccc3O)C2=O)cc1	16%	.	.	?	-19%	-9%
CCCN(C(=O)c1cc(S(=O)(=O)N2CCc3ccccc32)cn1C)c1ccc(OCC)cc1	.	.	.	-6%	.	.
Cc1nn(CC(=O)NCc2ccc(N(C)C)cc2)c(=O)c2nn(-c3ccccc3)c(C)c12	.	.	.	-1%	.	.
COc1ccc(-c2csc(N)n2)cc1	?	14µM*	-3%	15µM*	?	?

Screens deposited in PubChem by National Center for Advancing Translational Sciences (NCATS).
